Measurements reported in PubChem BioAssay (NCI).
About 79,000 compounds went through this panel and 15% of them were active in at least one assay; those are over-represented in the sample as a whole. No stated cut-off is given here; in the data, active means growth inhibition above about 70%; inactive means the rest.

Legend:
[1] = NCI Yeast Anticancer Drug Screen. Data for the rad50 strain (AID 155);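 further: 0% = growth of vehicle-only cultures of the same strain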; conditions: S. cerevisiae rad50 strain growth inhibition; at 50.0 µM; stronger effect = higher value
Method in brief: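 Inhibition values express reduced yeast growth in compound-treated cultures relative to vehicle-treated controls.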

[2] = NCI Yeast Anticancer Drug Screen. Data for the mec2-1 strain (AID 157); conditions: S. cerevisiae mec2-1 strain, at 50.0 µM, stronger effect = higher value
Method in brief: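 Test agents were screened against the mec2-1 yeast strain, with defined DNA repair or cell cycle alteration. Growth was scored as inhibition against vehicle-only controls.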

[3] = NCI Yeast Anticancer Drug Screen. Data for the sgs1 mgt1 strain (AID 161);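 further: 0% = growth of cultures given vehicle only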; conditions: S. cerevisiae sgs1 mgt1 strain, at 50.0 µM, stronger effect = higher value
Method in brief: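 Genetically altered yeast, compound exposure, growth inhibition relative to vehicle.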

[4] = NCI Yeast Anticancer Drug Screen. Data for the cln2 rad14 strain (AID 165);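 further: 0% = growth equal to vehicle treated cultures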; conditions: S. cerevisiae cln2 rad14 strain, at 50.0 µM, stronger effect = higher value
Method in brief: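 Growth of compound-exposed yeast (cln2 rad14 genotype) measured and expressed as inhibition relative to vehicle.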

[5] = NCI Yeast Anticancer Drug Screen. Data for the bub3 strain (AID 167); conditions: S. cerevisiae bub3 mutant strain, at 50.0 µM, stronger effect = higher value
Method in brief: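 Steps: expose the mutant yeast strain to compound; grow alongside vehicle-treated cultures; measure growth; express inhibition against the vehicle cultures.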

[6] = NCI Yeast Anticancer Drug Screen. Data for the mlh1 rad18 strain (AID 175); conditions: S. cerevisiae mlh1 rad18 strain growth inhibition; at 50.0 µM; stronger effect = higher value
Method in brief: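 In this whole-cell yeast screen, a strain with altered DNA damage repair is challenged with compound, and its growth is measured against matched vehicle-treated controls.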

Measured: growth inhibition

Cc1ccc(OS(=O)Nc2cccc(N)c2)cc1 (stereo not drawn)
inactive: [1] -5.35% | [2] -12.1% | [3] -13.9% | [4] -22.1% | [5] -8.4% | [6] -10.3%

O=C1c2ccccc2C(=O)c2c1ccc(C1C(=O)c3ccccc3C1=O)c2-c1c(C2C(=O)c3ccccc3C2=O)ccc2c1C(=O)c1ccccc1C2=O
inactive: [1] -18.4% | [2] -16.8% | [3] -35.5% | [4] -17.5% | [5] -33.1% | [6] 4.15%

CC(C)(C)NNC(=O)/C(=C/c1ccc(Oc2ccc(Cl)c(Cl)c2)cc1)NC(=O)c1ccccc1
inactive: [1] 7.45% | [2] 1.1% | [3] 2.1% | [4] -4.2% | [5] -1.6% | [6] 16.1%

COc1cc(C(=O)CBr)c(OC)cc1C
inactive: [1] 10.9% | [2] -10.7% | [3] 38% | [4] 17% | [5] 2.15% | [6] 46.8%

C=C(C)C1CCC2(CO)C(O)CC3(C)C(CCC4C5(C)CCC(O)C(C)(C)C5CCC43C)C12 (stereo not drawn)
inactive: [1] 14.5% | [2] 7.45% | [3] -8.75% | [4] 2.95% | [5] 15.6% | [6] -6.6%

COC1/C=C\OC2(C)Oc3c(C)c(O)c4c(O)c(c5c(c4c3C2=O)NC2(CCN(C)CC2)N=5)=NC(=O)/C(C)=C\C=C\C(C)C(O)C(C)C(O)C(C)C(OC(C)=O)C1C (stereo not drawn)
inactive: [1] 2.85% | [2] 3% | [3] -1% | [4] 10.3% | [5] 7% | [6] 3.25%

Cc1cccc(-c2cccc(C)c2C)c1C
inactive: [1] -6.5% | [2] 4.75% | [3] -1.35% | [4] 11.7% | [5] 4.2% | [6] 16.1%

CC(C)(C)c1ccc(O)c(CNCCO)c1
inactive: [1] 21.1% | [2] -6.65% | [3] -3.25% | [4] -28.1% | [5] 3.9% | [6] 8.05%

CCN(CC)C(=O)COc1ccc(Cl)cc1C(C)C
inactive: [1] -17.9% | [2] -16.8% | [3] 1.35% | [4] -2.45% | [5] 14.9% | [6] -31.4%

O=C1NCC(C2CC2)(C2CC2)O1
inactive: [1] 8.85% | [2] -16.9% | [3] -5.7% | [4] -34% | [5] 8.7% | [6] -21%

COC1(OC)CCCCCCCCC(OC)(OC)CCCCCCCC1
inactive: [1] 7.5% | [2] -18.4% | [3] -10.4% | [4] 13% | [5] 16.2% | [6] -8.2%

O=C(O)c1cc([N+](=O)[O-])cc(P(=O)(O)O)c1
inactive: [1] 2.55% | [2] -6.45% | [3] -2% | [4] -20.2% | [5] -3.55% | [6] 12.9%

CCOC(=O)C(=O)Cc1cc(=O)n(C)c2ccccc12
inactive: [1] 12.5% | [2] 16.1% | [3] 16.4% | [4] 1.8% | [5] 13.9% | [6] 1.5%

Cc1ccc(S(=O)(=O)NCC(=O)OCc2ccccc2)cc1
inactive: [1] 4.15% | [2] 3.4% | [3] 1.2% | [4] -0.55% | [5] 12.4% | [6] 7.8%

COC(=O)/C=C(\C(=O)OC)c1cc(C)c2cc(C(C)C)ccc(C)c1-2
inactive: [1] 4.25% | [2] -22.2% | [3] 13% | [4] 13.8% | [5] -7.5% | [6] 17.9%

CCOC(=O)C1=C(O)C(=O)c2ccoc2C1=O
inactive: [1] -52.9% | [2] -35.2% | [3] -58% | [4] -7.15% | [5] -32.5% | [6] -32%

COC(=O)CC(c1ccc(OC)cc1)C(CC(=O)OC)c1ccc(OC)cc1 (stereo not drawn)
inactive: [1] -19.2% | [2] -29.8% | [3] 13.9% | [4] 15.8% | [5] 25.9% | [6] -20.1%

Cc1ccc(S(=O)(=O)OC2=C/C(=N\c3onc(C)c3C)c3ccccc3C2=O)cc1
inactive: [1] -41.6% | [2] -19.4% | [3] -27.9% | [4] -5.4% | [5] -15% | [6] -19.3%

COc1ccc(OC)c(NC(=O)NN(C)C)c1
inactive: [1] -31.4% | [2] -38.8% | [3] -2.25% | [4] 7.95% | [5] -21.1% | [6] -21.6%

O=C(OC1CCc2ccccc2C1)c1ccc(N=Nc2ccccc2)cc1 (stereo not drawn)
inactive: [1] 24.5% | [2] 5.55% | [3] 20.7% | [4] -39.8% | [5] 5.95% | [6] 18.9%

CC(=O)c1ccc(NC(=O)/C(=N\NC(N)=O)C(C#N)CC(C)(C)C=O)cc1 (stereo not drawn)
inactive: [1] 29.3% | [2] 17.4% | [3] -2.55% | [4] 21.1% | [5] 33.6% | [6] 16.6%

CCCCCCCCCCCC[N+]12CC[N+](C)(CC1)CC2
inactive: [1] 16.2% | [2] -24.4% | [3] -10.7% | [4] -49% | [5] -27.6% | [6] -15.6%

Nc1cc(F)cc(C(F)(F)F)c1F
inactive: [1] 13.5% | [2] -32.3% | [3] -4.3% | [4] -12.2% | [5] -5.35% | [6] 18.6%

CC1C(=O)OC(=O)C1C (stereo not drawn)
inactive: [1] -11.2% | [2] -6.2% | [3] 11.5% | [4] 4% | [5] -4.6% | [6] 8.8%

CC#CC(C)(C)N(C)C
inactive: [1] -16.6% | [2] -8.45% | [3] -8.75% | [4] -21.4% | [5] 12.8% | [6] 14.1%

COc1ccc(Cc2cc3c(cc2OCC(=O)Nc2ccccn2)OCO3)cc1
inactive: [1] 22.2% | [2] -1.95% | [3] 6.25% | [4] 19.3% | [5] -3% | [6] 8.1%

O/N=C1/CC2CCCCC2CC1(O)c1ccccc1 (stereo not drawn)
inactive: [1] 17.3% | [2] 19.1% | [3] 17.6% | [4] 18.4% | [5] -3.55% | [6] 30.4%

C/C=C/COc1cc2c(cc1C(C)c1ccc(OC)cc1)OCO2 (stereo not drawn)
inactive: [1] -9.3% | [2] -0.95% | [3] -6.15% | [4] 24.4% | [5] -3.85% | [6] -1.2%

CN(C)c1ccc(SC2OC(CO)C(O)C(O)C2O)cc1 (stereo not drawn)
inactive: [1] -12.8% | [2] -5.25% | [3] -7.3% | [4] -54.5% | [5] 3.7% | [6] -10%

Nc1ccccc1SC1CC(=O)N(c2ccc(Oc3ccc(Cl)cc3)cc2)C1=O (stereo not drawn)
inactive: [1] 25.6% | [2] 12.2% | [3] 13.8% | [4] -12.2% | [5] -0.15% | [6] 2.55%

O=C1CC(C(=O)O)C(C(Cl)(Cl)Cl)O1 (stereo not drawn)
inactive: [1] -18.9% | [2] -26.4% | [3] 1.8% | [4] -22.7% | [5] -6.7% | [6] -1.2%

CNC1C(CO)OC(OC)C1O (stereo not drawn)
inactive: [1] 10.8% | [2] 12% | [3] 7.1% | [4] 8% | [5] 1.2% | [6] -2.85%

COC(=O)C[C@H](C)[C@H](C)CC(=O)O
inactive: [1] -17.6% | [2] -19.9% | [3] -1.6% | [4] -7.3% | [5] -0.45% | [6] -12.9%

NC(=S)N/N=C/c1ccc(OC(=O)Cc2ccccc2)cn1
inactive: [1] 19.7% | [2] -6.6% | [3] 10.1% | [4] 7.1% | [5] 4.55% | [6] 16.4%

CN(C)CCSC(CO)c1ccccc1 (stereo not drawn)
inactive: [1] -12.7% | [2] -13.4% | [3] 2.85% | [4] 9.2% | [5] -1.15% | [6] -6.5%

O=[N+]([O-])c1ccc(/C=C/c2cc(N(CCO)CCO)c3ccccc3n2)cc1
inactive: [1] 8.35% | [2] -1.05% | [3] -31.2% | [4] -11.1% | [5] -0.4% | [6] -2.95%

Clc1ccc2c(c1)nnn1nccc21
inactive: [1] 16.4% | [2] 17.6% | [3] -9.8% | [4] 10.9% | [5] 13.8% | [6] 14.8%

C=C1C(=O)OC2CCC3OC(C)(C)OC3C12 (stereo not drawn)
inactive: [1] 6.2% | [2] 17.5% | [3] 15.4% | [4] -16.9% | [5] 31.9% | [6] 10.6%
